# Data taken from PubChem BioAssay (NCI).
# This is part of a sample that, as a whole, favours compounds with a hit. Of some 79,000 tested, about 15% had one in any assay. Values without a mark were called inactive. Active and inactive are the calls of the source. No stated cut-off is given here; in the data, active means growth inhibition above about 70%; inactive means the rest.
# Assay: NCI Yeast Anticancer Drug Screen. Data for the wt2 strain (AID 169);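 further: 0% = growth of vehicle-treated yeast cultures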
# Details: S. cerevisiae wt2 strain growth inhibition, hits give high values
# Description: Growth inhibition of yeast strains with defined genetic alterations is measured as a screen for potential anti-cancer activity. Selected strains with alterations in DNA damage repair or cell cycle control were exposed to compounds and growth inhibition was measured relative to vehicle treated controls. The strain used in this assay is wt2
Structure (SMILES),growth inhibition (at 1.2 µM),growth inhibition (at 3.7 µM),growth inhibition (at 11.0 µM),growth inhibition (at 33.0 µM),growth inhibition (at 100.0 µM)
BrCC[P+](c1ccccc1)(c1ccccc1)c1ccccc1,-15%,-5%,15%,88% (active),95% (active)
O=C1CSc2cc([N+](=O)[O-])ccc2N1,19%,23%,14%,21%,4%
COc1ccc(Br)c(C(=O)Sc2nnnn2-c2cccc(Cl)c2)c1,-11%,-15%,-35%,-8%,93% (active)
COC1=CC(=O)C(C2(OC(C)C)OC(=O)C(Cl)=C2Cl)=CC1=O (stereo not given),-1%,10%,98% (active),99% (active),99% (active)
S=C(Nc1ccc(Cl)cc1)SC1CCCCC1,-35%,-22%,78% (active),99% (active),98% (active)
COC1C=COC2(C)Oc3c(C)c(O)c4c(c3C2=O)/C(=N/C2CCC(O)OC2C)C=C(NC(=O)/C(C)=C\C(=O)C2CC2C(O)C(C)C(O)C(C)C(OC(C)=O)C1C)C4=O (stereo not given),-1%,1%,0%,28%,94% (active)
Cc1ccc(S(=O)(=O)NC(=O)NC2=NC(C)(C)N(c3ccc(Cl)c(Cl)c3)C(N)=N2)cc1,-3%,-4%,-3%,-4%,-3%
BrCc1cccc2ccc3cccc(CBr)c3c12,-2%,-5%,-4%,-6%,-4%
